This is part of a sample that, as a whole, favours compounds with a hit. Of some 79,000 tested, about 15% had one in any assay. Active and inactive are the calls of the source. No stated cut-off is given here; in the data, active means growth inhibition above about 70%; inactive means the rest.
Legend:
[1] = NCI Yeast Anticancer Drug Screen. Data for the rad50 strain (AID 155);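 further: 0% = growth of vehicle-only cultures of the same strain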; settings: S. cerevisiae rad50 strain growth inhibition; at 50.0 µM; active compounds read high
In short: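 Growth of the mutant yeast was measured after compound exposure and referenced to vehicle-treated cultures.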

[2] = NCI Yeast Anticancer Drug Screen. Data for the mec2-1 strain (AID 157); settings: S. cerevisiae mec2-1 strain, at 50.0 µM, active compounds read high
In short: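 Each compound was tested on mec2-1 yeast, a strain altered in DNA damage repair or cell cycle control. Growth inhibition is reported relative to vehicle.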

[3] = NCI Yeast Anticancer Drug Screen. Data for the sgs1 mgt1 strain (AID 161);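 further: 0% = growth of cultures given vehicle only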; settings: S. cerevisiae sgs1 mgt1 strain, at 50.0 µM, active compounds read high
In short: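 Genetically altered yeast, compound exposure, growth inhibition relative to vehicle.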

[4] = NCI Yeast Anticancer Drug Screen. Data for the cln2 rad14 strain (AID 165);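 further: 0% = growth equal to vehicle treated cultures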; settings: S. cerevisiae cln2 rad14 strain, at 50.0 µM, active compounds read high
In short: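 Test compounds were added to cln2 rad14 yeast cultures; inhibition of growth was then determined by comparison with vehicle treatment.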

[5] = NCI Yeast Anticancer Drug Screen. Data for the bub3 strain (AID 167); settings: S. cerevisiae bub3 mutant strain, at 50.0 µM, active compounds read high
In short: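 Whole-cell yeast assay. The mutant strain was incubated with compounds, and growth inhibition was determined by comparison with vehicle-treated cells.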

[6] = NCI Yeast Anticancer Drug Screen. Data for the mlh1 rad18 strain (AID 175); settings: S. cerevisiae mlh1 rad18 strain growth inhibition; at 50.0 µM; active compounds read high
In short: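 Inhibition values reflect reduced growth of mutant yeast versus vehicle-treated controls following compound exposure; the mutations affect DNA damage repair.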

Measured: growth inhibition

Cc1cccc2c(C=O)c[nH]c12
inactive: [1] 8.9% | [2] -3.1% | [3] -13.4% | [4] -9.55% | [5] 4.95% | [6] 14.2%

CC1(C)CN(CCO)C(C)(C)CN1CCO
inactive: [1] 13.4% | [2] 7.35% | [3] 7.2% | [4] 12.4% | [5] -27.7% | [6] -10.1%

CC(C)(CN)C(=O)O
inactive: [1] -3.2% | [2] -6.95% | [3] -11.6% | [4] -17.1% | [5] -0.3% | [6] 9.75%

CCOC(=O)C(NC(C)=O)C(C)O (configuration not stated)
inactive: [1] 5.85% | [2] 3.95% | [3] 5.05% | [4] 3.85% | [5] 2.95% | [6] -0.75%

CC1C2CC(CC(=O)N2)C1(C)C (configuration not stated)
inactive: [1] 15.6% | [2] 21.6% | [3] 21.7% | [4] 15.1% | [5] 11.2% | [6] 13.6%

N/C(=N\OC(=O)Nc1ccc(CSc2ccc(Cl)cc2)o1)c1ccccn1
inactive: [1] 2.9% | [2] -22.8% | [3] -14.1% | [4] 10.8% | [5] -16.9% | [6] -31.6%

O=C1C(/C=N\C(=S)NCc2ccccc2)=C(O)c2ccccc21
inactive: [1] -31.9% | [2] -30.2% | [3] -27.1% | [4] 15.7% | [5] -3.45% | [6] -7.05%

[Fe+2].[NH-]C(Cc1ccc(O)cc1)C(=O)O.[NH-]C(Cc1ccc(O)cc1)C(=O)O (configuration not stated)
inactive: [1] 15.1% | [2] 8.25% | [3] 24.1% | [4] 23.4% | [5] -2.4% | [6] 30.1%

COc1ccc(Nc2cc[nH]c(=O)c2NC(C)=O)cc1
inactive: [1] 20.7% | [2] 4.9% | [3] 32.3% | [4] 14.7% | [5] 9.75% | [6] 21%

O=c1c2ccccc2sc2nc(CCl)nn12
inactive: [1] 6.2% | [2] 4.25% | [3] 8.2% | [4] 16.8% | [5] 2.05% | [6] 47.2%

O=c1ccc2c(O)c([N+](=O)[O-])cc([N+](=O)[O-])c2[nH]1
inactive: [1] 10% | [2] -15.7% | [3] 3.15% | [4] 8.85% | [5] 6.3% | [6] 20.2%

CC(C)C1NC(=O)c2ccccc2S1 (configuration not stated)
inactive: [1] 27.8% | [2] -15.9% | [3] -3.55% | [4] 26.1% | [5] 10.7% | [6] 44%

CCOC(=O)/C=C(\C)NC
inactive: [1] -27.5% | [2] -46.9% | [3] -30.9% | [4] -2.75% | [5] -47% | [6] 5.95%

CCn1c(C)cc(=NC(=O)c2ccccc2O)n1-c1ccccc1
inactive: [1] 4.45% | [2] 9.8% | [3] 25.6% | [4] 11.5% | [5] 21% | [6] 16.7%

CS(=O)(=O)N/N=C/C1C=CC=CC1 (configuration not stated)
inactive: [1] -6.9% | [2] 0.7% | [3] -6.25% | [4] -24.4% | [5] -12.2% | [6] -26.6%

COc1cc(C#N)cc(OC)c1
inactive: [1] -17.4% | [2] -16.4% | [3] -26.9% | [4] 3.6% | [5] -12.1% | [6] -5.5%

CN(c1ncc(Cc2cnc(N(C)C3CCN(Cc4ccccc4)CC3)nc2)cn1)C1CCN(Cc2ccccc2)CC1
inactive: [1] -0.75% | [2] -5.95% | [3] -12.8% | [4] -7.95% | [5] -2.95% | [6] -21.8%

CCCCCCCCCCCCCCCC(O)S(=O)(=O)O (configuration not stated)
inactive: [1] -27.2% | [2] -24.9% | [3] -10.1% | [4] 0.55% | [5] -29.4% | [6] -23.9%

CC1(C)OC(=O)C=C(O)O1.CC1(C)OC(=O)C=C(O)O1.CCO.Oc1ccc2c(c1)CCC2.[Ti]
inactive: [1] -15.7% | [2] -13.5% | [3] -29.1% | [4] 20.4% | [5] -5.05% | [6] 6.75%

CCOC(=O)c1[nH]c(C)c(/C(C)=N\NC(N)=O)c1C
inactive: [1] -20.2% | [2] -14.7% | [3] -7.4% | [4] -20.9% | [5] 8% | [6] 10.5%

COc1cc([N+](=O)[O-])c(OC)cc1Nc1ccccc1C(=O)O
inactive: [1] 13.1% | [2] -12.8% | [3] 22.1% | [4] 18.2% | [5] 29.4% | [6] 16%

c1ccc(C2=Nc3ccccc3-c3ccccc3N2)cc1
inactive: [1] -2.95% | [2] -1.35% | [3] -6.05% | [4] -28.4% | [5] -4.75% | [6] -8.05%

O=C(CN(c1ccc(S(=O)(=O)O)cc1)c1ccc(S(=O)(=O)O)cc1)Nn1cnc2ccc(S(=O)(=O)N(c3ccc(S(=O)(=O)O)cc3)c3ccc(S(=O)(=O)O)cc3)cc2c1=O
inactive: [1] 29.1% | [2] 6.15% | [3] 31.2% | [4] 19.2% | [5] 26% | [6] 34.1%

CC(=O)OCCSSCCOC(C)=O
inactive: [1] -4.9% | [2] -26.4% | [3] 13% | [4] 6.55% | [5] -1.9% | [6] -3.75%

Cc1ccc(-c2nn[nH]n2)cc1[N+](=O)[O-]
inactive: [1] 5.65% | [2] 8.6% | [3] -0.65% | [4] -11% | [5] -21.9% | [6] 16.1%

O=C1NC(Cc2ccccc2)C(=O)N2CCCC12 (configuration not stated)
inactive: [1] 2.55% | [2] -6.75% | [3] -12.2% | [4] -18.1% | [5] -1.15% | [6] 3.35%

CCOC(=O)CCC(C(=O)c1cccnc1)c1ccccn1 (configuration not stated)
inactive: [1] -4% | [2] -3.6% | [3] 6.7% | [4] -52.9% | [5] -4.6% | [6] -7.05%

CCOC(=O)/C(=C/c1cccc2ccccc12)P(=O)(OCC)OCC
inactive: [1] 36.6% | [2] 50.9% | [3] 51.7% | [4] 29.4% | [5] 37.1% | [6] 52.4%

CCC1CCC(C(C)(C)C)C(=O)C1 (configuration not stated)
inactive: [1] 6.45% | [2] 1.75% | [3] 2.55% | [4] -11.3% | [5] 3.7% | [6] -4%

O=C(/C=C(\Br)c1ccccc1)c1ccccc1
active: [1] 99.3% | [2] 99.5% | [3] 99.8% | [4] 99.2% | [5] 98.9% | [6] 99.3%

O=C(/C=C\c1ccc([N+](=O)[O-])cc1)c1ccccc1
inactive: [1] -1.6% | [2] -6.1% | [3] -2.4% | [4] -28.3% | [5] -3.6% | [6] -16.2%

Cc1ccc(S(=O)(=O)/C(C#N)=C/n2c(=S)[nH]c3ccc([N+](=O)[O-])cc32)cc1
inactive: [1] -14.3% | [2] -21.1% | [3] -9.05% | [4] -3.25% | [5] -10.6% | [6] 3.3%

CC[N+](C)(CC)Cc1ccccc1[N+](=O)[O-]
inactive: [1] -32.8% | [2] -47.3% | [3] -25.9% | [4] 2.85% | [5] -38.8% | [6] -28.6%

COc1ccc2c(=O)c(S)coc2c1
inactive: [1] 35.8% | [2] 36.5% | [3] 22.3% | [4] 9% | [5] -1.15% | [6] 41%

C/C=C/C(=O)OCCC(C)OC(=O)/C=C/C (configuration not stated)
inactive: [1] 26.1% | [2] -30.4% | [3] 19.4% | [4] 17.4% | [5] 15.9% | [6] 5.25%

CC(=O)CCCCCCCCCCCCCC(C)=O
inactive: [1] -18.1% | [2] -5.1% | [3] -21.1% | [4] -10.8% | [5] 6.25% | [6] -6%

Nc1cccc(Oc2ccc([N+](=O)[O-])cc2)c1
inactive: [1] 16.9% | [2] 25% | [3] 28.3% | [4] 17.2% | [5] 32.5% | [6] 24.7%

O=[N+]([O-])c1cccc(/C=N\O)c1
inactive: [1] -17.8% | [2] -8.45% | [3] -9.9% | [4] -7.45% | [5] -1.2% | [6] -8.4%

CCCCCCCCCCCCCCCCCCSCCCCCCCCCCCCCCCCCC
inactive: [1] 25.1% | [2] 2.75% | [3] -16.9% | [4] -20.4% | [5] -2.55% | [6] -17.6%

COc1ccc(C2ON(c3ccccc3)CC=C2C)cc1 (configuration not stated)
inactive: [1] 36% | [2] -3.2% | [3] 5.55% | [4] 13.1% | [5] 19.4% | [6] 13.1%

COc1cc(N)ccc1C(=O)NC(CCC(=O)O)C(=O)O (configuration not stated)
inactive: [1] -14.5% | [2] -11.2% | [3] 24.9% | [4] -33.7% | [5] 17.9% | [6] -19.7%

CCOc1ccc(NC(=O)CC2SC(=Nc3ccc(C)cc3C)NC2=O)cc1 (configuration not stated)
inactive: [1] 12.6% | [2] 24.5% | [3] 33.3% | [4] 44.3% | [5] 39.4% | [6] 28.8%

— PubChem BioAssay (NCI)
